# Pf apPOL inh: Pf-apPOL DNA polymerase inhibition; AID 1794808; Recombinant Pf-apPOL, molecular beacon fluorescence, 1.5 h; inhibition, % at 10 µM; hit rate 0.25% among 210,000
# mHTT-CaM PPI inh: mHTT-calmodulin interaction abrogation; inhibition, % at 15 µM; AID 1671202; AlphaScreen His-mHTT/GST-CaM binding, luminescence; hit rate 3.6% among 190,000; P42858;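 note: 0% = both proteins with DMSO and 100% = one protein alone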
# * marks the source's active call; other numbers are inactive results; x = not tested or not shown; + = active, no number. Rows were chosen to be rich in hits. Some 3.5% of all compounds tested hit in one or more screens of this group. Cut-off read from the data, not from the text of the source: active = inhibition above about 50%; inactive = the rest.
SMILES,Pf apPOL inh,mHTT-CaM PPI inh
Cc1ccc(C(=O)N2CCC(CCNS(=O)(=O)c3cccc(Cl)c3C)CC2)cc1,-6,57*
O=C(NCCc1ccco1)C(=O)Nc1ccc(F)c(Cl)c1,1,-3
Cc1ccccc1OCC(O)Cn1c(SCC(O)CO)nc2c1c(=O)[nH]c(=O)n2C (stereo not drawn),-5,-4
CCCCOc1cccc(C(=O)Nc2ccc(NC(=O)C(C)C)cc2)c1,8,-3
Cc1cc(Cl)cc2c3c([nH]c12)CCC(NC(=O)C1CCCC1)C3 (stereo not drawn),-4,49
O=C(NCc1cccnc1)/C(=N\O)c1ccccn1,11,+
Cc1ccccc1NC(NC(=O)c1cccs1)C(=O)c1ccccc1 (stereo not drawn),2,21
COc1ccc(SC[C@H](Cc2ccccc2)N2CCN(CC(C)C)CCC2=O)cc1,-5,-30
Cc1cccc(N2C(N)=C(C#N)C(c3cccs3)C3=C2CC(C)(C)CC3=O)c1 (stereo not drawn),-4,33
CN(C)C(=O)c1ccc(-c2nnc(NCc3ccccc3)c3ccccc23)cc1,-2,33
Oc1ccccc1-c1cc(-c2ccccc2F)[nH]n1,6,x
CCCN1C(=O)/C(=C\c2nc3ccccc3c(=O)[nH]2)c2cc(Br)ccc21,4,68*
Cc1noc(COC2CCCN(C(=O)NCCc3ccccc3)C2)n1 (stereo not drawn),-4,-13
CS(=O)(=O)N1CCCC(C(=O)Nc2nnc(-c3ccno3)o2)C1 (stereo not drawn),2,50*
COc1ccccc1Nc1nc(-c2ccccc2)cs1,-1,18
Cc1cc(N2C(=O)CSC2c2cccnc2)no1 (stereo not drawn),-2,x
Cc1ccc(-c2nc3ccccc3s2)cc1NC(=O)c1ccco1,-7,0
COc1cc2c(cc1O)C=NCC2,x,0
Cc1ccccc1CN1C2=NC(=O)CN2c2ccccc21,-8,6
COC(=O)C(C)Oc1ccc2oc(=O)c(-c3ccccc3)c(C)c2c1 (stereo not drawn),-12,-15
COc1cc(Cl)cc(/C=C2\C(=O)NN(c3ccc(C)c(C)c3)C2=O)c1O,-6,14
Cc1ccnc(N2CCCC(C(=O)NCCCN3CCN(C)CC3)C2)n1 (stereo not drawn),-10,-5
COc1ccc(N2CCN(CC(O)COC3CC(C)CCC3C(C)C)CC2)cc1 (stereo not drawn),0,62*
COc1cccc(C2CC(c3cccc(OC)c3OC)n3ncnc3N2)c1 (stereo not drawn),2,2
CCOc1ccccc1NC(=O)c1c(NCc2cc(OC)ccc2OC)sc2c1CCC2,-19,16
SMILES,Pf apPOL inh,mHTT-CaM PPI inh
Clc1ccc(-c2nnc(-c3ccccc3Br)o2)cc1,-1,-12
Cc1cc(Br)c(NC(=O)C(Cl)Cl)c(Br)c1,-9,x
O=[N+]([O-])c1ccc(O)c(C=Nc2ccc(Nc3ccccc3)cc2)c1,-3,19
CCN(CC)S(=O)(=O)c1cc(C)cc(S(=O)(=O)c2ccc(Cl)cc2)c1C,5,-6
CC(=Cc1ccccc1)C(C)=NO,-14,x
C/C(=N/Nc1nnc(C)c(=O)[nH]1)C(=O)O,x,+
COc1cccc(OC)c1OCC(O)CN1CCN(c2cccc(Cl)c2)CC1 (stereo not drawn),1,53*
CCCCCC(=O)N1C[C@@H](O)[C@H](n2cc(C3CC3)nn2)C[C@@H]1c1ccc(OC)cc1,-3,26
c1ccc(-c2cc3c(ncn4nnnc34)s2)cc1,-2,-6
CCn1ncc(CNC(=O)c2ccc([N+](=O)[O-])cc2Cl)c1C,3,-13
CN(C)c1ccc(-c2nc(-c3ccc(=O)n(C)c3)no2)cc1,5,9
Cc1ccc(CNC(=O)c2nc3ccccn3c2-c2ccsc2)o1,4,4
O=C(Nc1ccc(C(F)(F)F)cc1[N+](=O)[O-])O[C@H]1[C@H](Cc2ccccc2)NS(=O)(=O)[C@H]2C[C@@H]3C=C[C@]12O3,-5,65*
COc1ccccc1NC1OC(=O)c2ccccc21 (stereo not drawn),-3,-1
Cc1cc(S(=O)c2cc(C)cc(C(C)(C)C)c2O)c(O)c(C(C)(C)C)c1,x,72*
CC(C)c1ccc(/C=C/C(=O)Nc2nc3ccc(S(C)(=O)=O)cc3s2)cc1,-5,10
Cc1ccc(Nc2c(-c3nc(C)no3)cnc3nc(C)ccc23)c(C)c1,3,44
CC(C)CC1C(=O)N(Cc2cn(CCC3OCCCO3)nn2)CCS(=O)(=O)N1Cc1ccc(-c2ccc(Cl)c(Cl)c2)cc1 (stereo not drawn),-4,60*
O=c1ccc(-c2ccc(F)cc2)nn1CCc1nc(-c2ccc(F)cc2)no1,-5,70*
CC1(C)OC(=O)C(=CNc2ccccc2O)C(=O)O1,4,1
COc1ccccc1C(=O)N1CCc2c(c(C(=O)NCc3ccc(F)cc3)nn2C)C1,-12,71*
COc1cccc(CC(=O)N2CCC(c3nc(C(=O)N4CCCC4)c(C)o3)CC2)c1,-2,22
Cc1cc2c(c(=O)[nH]1)C(=O)O/C2=C\c1cccs1,-3,12
O=C(c1ccc(C(F)(F)F)cc1)N1CCC(n2c(-c3ccco3)nc3cccnc32)C1 (stereo not drawn),-7,91*
C=CCSc1nc2ccccc2n1C(=O)CN1C(=O)c2ccccc2C1=O,-2,-4
SMILES,Pf apPOL inh,mHTT-CaM PPI inh
O=C(CCC1CCCN(c2cc(NC3CC3)ncn2)C1)NCc1ccccc1Cl (stereo not drawn),-3,3
Cc1ccc(NC(=O)Cn2nc([N+](=O)[O-])nc2Br)cc1C,-9,0
CCn1c(=O)c(N2CCCC(C(=O)NC3CCCCCCC3)C2)nc2ccccc21 (stereo not drawn),-8,64*
O=C(Nc1ccc(O)c2c(=O)cc(-c3ccccc3Cl)oc12)c1ccc(Cl)cc1Cl,1,-3
O=C1NN(c2ccc(Cl)c(Cl)c2)C(=O)/C1=C/c1ccc(-c2ccccc2C(=O)O)o1,-1,51*
O=C1NC(=Nc2ccccc2Cl)S/C1=C/c1cccc([N+](=O)[O-])c1,-2,88*
Cc1ccc2nc3c(cc(C(=O)NCc4ccccc4)c(=N)n3Cc3ccco3)c(=O)n2c1,0,37
COc1cccc(-c2nc(C3CCN(C(=O)C4COc5ccccc5O4)CC3)no2)c1 (stereo not drawn),1,87*
Brc1csc(CN2CCc3nc(N4CCOCC4)ncc3C2)c1,4,57*
CCN1CCN(c2ncc3c(n2)CCN(Cc2cc(OC)ccc2OC)C3)CC1,0,48
C=CCn1c(=N)n(CC(O)c2ccc(-c3ccccc3)cc2)c2ccccc21 (stereo not drawn),0,96*
COc1ccc(-c2[nH]ncc2Oc2ccccc2)c(O)c1,-9,35
Cc1ccc(COC[C@H](CC(C)C)N2CCN(C(=O)c3cccc(C(F)(F)F)c3)CCC2=O)cc1,-2,91*
O=C1C(c2ccccn2)=C(O)c2ccccc21,1,4
COc1cc([N+](=O)[O-])cc(C=Nc2ncccc2O)c1O,3,72*
CC1C2NC(=O)N(Cc3ccccc3)C1(C)Oc1ccccc12 (stereo not drawn),0,68*
COc1cc(/C=C2/SC(=N)NC2=O)ccc1OCc1ccc(C)cc1,3,59*
Cc1ccc2sc(N(CCCn3ccnc3)C(=O)c3ccc4c(c3)OCCO4)nc2c1C,-6,58*
COc1ccc(C)cc1NC(=O)C(=O)NCC(C)C,-2,-4
CCOc1ccccc1NC(=O)N1CC2CCCN2c2ccccc21 (stereo not drawn),1,80*
CCOCCCNC(=O)c1ccc2c(c1)ncn2-c1ccc(C)c(Cl)c1,29,84*
